Data on eight sequences can be found in publication PMC7862700, “An all-to-all approach to the identification of sequence-specific readers for epigenetic DNA modifications on cytosine”.

Common to all, as to experiment: DAPPL (digital affinity profiling via proximity ligation, sequencing); 10 mM Tris-HCl pH 7.5, 50 mM NaCl, 1 mM DTT, 4% glycerol, room temperature, 30 min; GST-TFs on glutathione beads, 16-mer random dsDNA library, 0.1% formaldehyde crosslink after washing; high values mean tight binding
Holding throughout (conditions): protein: recombinant; tags: N-terminal GST; dsDNA, one strand shown

For one test, the target named is T1, FLI1 (Homo sapiens, UniProt Q01543 1-452).
T1 sequence: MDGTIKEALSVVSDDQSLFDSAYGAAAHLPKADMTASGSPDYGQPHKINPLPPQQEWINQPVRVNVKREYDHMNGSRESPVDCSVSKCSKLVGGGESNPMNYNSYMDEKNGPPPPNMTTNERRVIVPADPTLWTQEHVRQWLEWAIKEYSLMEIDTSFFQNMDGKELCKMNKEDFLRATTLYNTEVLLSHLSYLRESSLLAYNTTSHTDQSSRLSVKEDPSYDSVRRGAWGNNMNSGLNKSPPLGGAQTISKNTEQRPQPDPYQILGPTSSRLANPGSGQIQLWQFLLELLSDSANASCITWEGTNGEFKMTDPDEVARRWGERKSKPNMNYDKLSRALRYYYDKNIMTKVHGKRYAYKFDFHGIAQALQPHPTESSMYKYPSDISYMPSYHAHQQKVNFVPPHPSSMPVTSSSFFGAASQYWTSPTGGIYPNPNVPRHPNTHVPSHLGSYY
The procedure, abridged: (§1)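 Binding signal is given per hexamer as its read frequency for a factor divided by its frequency in the tag-only sample. GST-fused human transcription factors were expressed in yeast, captured on glutathione beads, barcoded with DNA and pooled with that sample, then incubated with 200 nmole of a 16-mer random double-stranded DNA library in Tris/NaCl/DTT/glycerol buffer for 30 min at room temperature. The pools were then washed, crosslinked, proximity-ligated, amplified by PCR and sequenced on an Illumina NextSeq500.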

For another test, the target named is T2, ELK1 (Homo sapiens, UniProt P19419 1-428).
T2 sequence: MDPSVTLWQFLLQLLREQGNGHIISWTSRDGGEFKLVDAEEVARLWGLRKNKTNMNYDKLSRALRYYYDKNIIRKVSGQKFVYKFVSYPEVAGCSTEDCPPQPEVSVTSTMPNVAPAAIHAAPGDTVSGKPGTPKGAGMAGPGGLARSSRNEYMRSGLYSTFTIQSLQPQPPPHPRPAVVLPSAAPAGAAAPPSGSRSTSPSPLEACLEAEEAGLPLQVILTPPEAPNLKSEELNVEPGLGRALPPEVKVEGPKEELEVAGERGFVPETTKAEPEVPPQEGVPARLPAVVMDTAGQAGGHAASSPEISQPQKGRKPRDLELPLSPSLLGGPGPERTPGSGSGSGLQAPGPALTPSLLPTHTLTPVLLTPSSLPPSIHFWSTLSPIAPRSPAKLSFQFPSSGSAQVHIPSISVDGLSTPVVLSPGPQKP
Put shortly:
as §1

The next test concerns the target T3, GABPA (Homo sapiens, UniProt Q06546 1-454).
T3 sequence: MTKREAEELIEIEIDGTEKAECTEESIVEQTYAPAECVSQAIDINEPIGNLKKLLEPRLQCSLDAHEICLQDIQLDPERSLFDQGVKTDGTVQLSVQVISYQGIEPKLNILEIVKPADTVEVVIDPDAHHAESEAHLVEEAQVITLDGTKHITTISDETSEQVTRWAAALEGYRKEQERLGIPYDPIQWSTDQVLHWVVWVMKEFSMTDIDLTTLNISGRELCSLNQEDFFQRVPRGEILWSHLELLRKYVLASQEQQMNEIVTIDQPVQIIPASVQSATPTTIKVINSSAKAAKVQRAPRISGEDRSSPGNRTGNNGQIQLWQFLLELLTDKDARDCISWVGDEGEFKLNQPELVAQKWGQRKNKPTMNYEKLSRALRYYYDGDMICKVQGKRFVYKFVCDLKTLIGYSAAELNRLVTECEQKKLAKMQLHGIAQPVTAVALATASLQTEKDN
The procedure, abridged:
as §1

The target of a further test is T4, ERG (Homo sapiens, UniProt P11308 1-479).
T4 sequence: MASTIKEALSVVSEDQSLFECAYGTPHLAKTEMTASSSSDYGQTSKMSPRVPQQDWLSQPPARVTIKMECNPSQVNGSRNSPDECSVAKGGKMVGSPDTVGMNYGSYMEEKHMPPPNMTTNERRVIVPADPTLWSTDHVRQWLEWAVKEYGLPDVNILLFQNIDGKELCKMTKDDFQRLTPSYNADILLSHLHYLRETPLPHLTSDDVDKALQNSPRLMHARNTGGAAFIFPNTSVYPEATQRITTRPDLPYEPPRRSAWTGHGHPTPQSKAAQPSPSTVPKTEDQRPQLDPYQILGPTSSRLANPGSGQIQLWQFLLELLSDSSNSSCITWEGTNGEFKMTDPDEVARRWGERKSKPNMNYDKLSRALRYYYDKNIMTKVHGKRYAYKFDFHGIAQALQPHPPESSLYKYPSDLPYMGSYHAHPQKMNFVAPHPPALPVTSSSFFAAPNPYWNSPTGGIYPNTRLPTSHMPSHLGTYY
Put shortly:
as §1

The target of another test is ELF1 (Homo sapiens, UniProt P32519 1-619). Put shortly: as §1
Chain of ELF1 (P32519 whole entry): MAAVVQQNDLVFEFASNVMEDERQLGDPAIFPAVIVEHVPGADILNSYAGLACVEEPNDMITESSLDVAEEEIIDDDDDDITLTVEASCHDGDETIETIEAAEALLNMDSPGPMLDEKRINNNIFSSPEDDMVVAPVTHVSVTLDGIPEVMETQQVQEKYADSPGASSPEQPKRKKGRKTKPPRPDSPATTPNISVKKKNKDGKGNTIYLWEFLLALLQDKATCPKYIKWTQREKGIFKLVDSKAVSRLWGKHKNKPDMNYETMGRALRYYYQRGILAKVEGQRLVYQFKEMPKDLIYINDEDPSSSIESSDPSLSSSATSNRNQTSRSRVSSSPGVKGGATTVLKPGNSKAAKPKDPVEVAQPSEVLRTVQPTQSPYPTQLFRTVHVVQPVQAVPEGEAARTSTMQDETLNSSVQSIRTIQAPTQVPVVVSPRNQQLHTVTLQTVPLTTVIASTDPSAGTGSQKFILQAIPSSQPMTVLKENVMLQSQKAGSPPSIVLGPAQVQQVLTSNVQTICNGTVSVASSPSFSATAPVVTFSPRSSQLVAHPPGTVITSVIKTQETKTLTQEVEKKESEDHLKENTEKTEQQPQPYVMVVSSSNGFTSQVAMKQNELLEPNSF
A further test addresses T5, EHF (Homo sapiens, UniProt Q9NZC4 1-300).
T5 sequence: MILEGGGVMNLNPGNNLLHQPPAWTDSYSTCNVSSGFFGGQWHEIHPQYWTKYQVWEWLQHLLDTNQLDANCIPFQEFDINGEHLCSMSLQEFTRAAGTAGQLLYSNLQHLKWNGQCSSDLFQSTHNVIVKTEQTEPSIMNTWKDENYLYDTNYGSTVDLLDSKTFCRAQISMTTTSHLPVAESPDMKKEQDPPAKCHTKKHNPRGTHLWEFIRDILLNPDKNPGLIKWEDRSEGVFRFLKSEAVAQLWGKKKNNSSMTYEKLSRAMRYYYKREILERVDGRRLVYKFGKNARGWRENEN
The procedure, abridged:
as §1

The target in the next test is SPI1 (Homo sapiens, UniProt P17947 1-270). Put shortly: as §1
For the next test, the target named is SPIB (Homo sapiens, UniProt Q01892 1-262). Put shortly:
as §1

The next test deals with T6, ELK3 (Homo sapiens, UniProt P41970 1-407).
T6 sequence: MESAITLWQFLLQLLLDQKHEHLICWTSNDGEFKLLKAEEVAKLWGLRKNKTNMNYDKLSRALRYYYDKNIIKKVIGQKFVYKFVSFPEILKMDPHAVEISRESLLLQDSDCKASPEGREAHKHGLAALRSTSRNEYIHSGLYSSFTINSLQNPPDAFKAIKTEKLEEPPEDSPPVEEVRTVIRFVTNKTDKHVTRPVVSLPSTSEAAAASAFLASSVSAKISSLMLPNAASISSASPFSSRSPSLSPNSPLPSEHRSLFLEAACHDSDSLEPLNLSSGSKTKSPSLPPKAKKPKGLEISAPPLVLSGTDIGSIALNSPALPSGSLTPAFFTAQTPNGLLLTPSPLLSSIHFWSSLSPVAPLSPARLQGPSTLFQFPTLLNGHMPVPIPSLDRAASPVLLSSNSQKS
Put shortly:
as §1

Chain of SPIB (Q01892 whole entry): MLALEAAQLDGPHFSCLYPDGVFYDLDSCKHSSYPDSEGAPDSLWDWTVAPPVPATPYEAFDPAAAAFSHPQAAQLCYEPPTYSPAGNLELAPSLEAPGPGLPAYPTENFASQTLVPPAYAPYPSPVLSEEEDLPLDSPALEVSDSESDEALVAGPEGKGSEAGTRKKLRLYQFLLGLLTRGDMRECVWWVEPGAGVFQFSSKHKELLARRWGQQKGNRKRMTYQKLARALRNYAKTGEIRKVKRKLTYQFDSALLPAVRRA

As for ATCCAT, the binding signal in the test with FLI1 is 1.22 fold enrichment (6-mer frequency, TF over GST control); in the test with ELK1 it was 1.17 fold enrichment (6-mer frequency, TF over GST control); with GABPA, 1.16 fold enrichment (6-mer frequency, TF over GST control); with ERG it was 1.11 fold enrichment (6-mer frequency, TF over GST control); in the test with ELF1, 1.14 fold enrichment (6-mer frequency, TF over GST control); with EHF, 1.14 fold enrichment (6-mer frequency, TF over GST control). Besides, the binding signal with SPI1 is 1.07 fold enrichment (6-mer frequency, TF over GST control); in the test with SPIB, 1.18 fold enrichment (6-mer frequency, TF over GST control); with ELK3, 1.2 fold enrichment (6-mer frequency, TF over GST control).

For the sequence GGCTCT, the binding signal in the test with FLI1 is 1.15 fold enrichment (6-mer frequency, TF over GST control); with ELK1 it was 1.23 fold enrichment (6-mer frequency, TF over GST control); in the test with GABPA, 1.23 fold enrichment (6-mer frequency, TF over GST control); with ERG it was 1.26 fold enrichment (6-mer frequency, TF over GST control); in the test with ELF1, 1.29 fold enrichment (6-mer frequency, TF over GST control); with EHF it was 1.27 fold enrichment (6-mer frequency, TF over GST control). The binding signal is 1.18 fold enrichment (6-mer frequency, TF over GST control) in the test with SPI1; 1.26 fold enrichment (6-mer frequency, TF over GST control) with SPIB; 1.42 fold enrichment (6-mer frequency, TF over GST control) with ELK3.

On to TGCTTC, for which the binding signal was 2.13 fold enrichment (6-mer frequency, TF over GST control) with FLI1; 2.3 fold enrichment (6-mer frequency, TF over GST control) with ELK1; 2.09 fold enrichment (6-mer frequency, TF over GST control) with GABPA; 2.37 fold enrichment (6-mer frequency, TF over GST control) with ERG; 2 fold enrichment (6-mer frequency, TF over GST control) in the test with ELF1; 2.16 fold enrichment (6-mer frequency, TF over GST control) with EHF. The binding signal with SPI1 is 2.24 fold enrichment (6-mer frequency, TF over GST control); with SPIB, 2.31 fold enrichment (6-mer frequency, TF over GST control); in the test with ELK3, 2.47 fold enrichment (6-mer frequency, TF over GST control).

TTCGAA: the binding signal with FLI1 was 1.14 fold enrichment (6-mer frequency, TF over GST control); with ELK1, 1.2 fold enrichment (6-mer frequency, TF over GST control); in the test with GABPA it was 1.19 fold enrichment (6-mer frequency, TF over GST control); with ERG, 1.19 fold enrichment (6-mer frequency, TF over GST control); with ELF1 it was 1.28 fold enrichment (6-mer frequency, TF over GST control); with EHF it was 1.12 fold enrichment (6-mer frequency, TF over GST control). The binding signal is 1.14 fold enrichment (6-mer frequency, TF over GST control) with SPI1; 1.12 fold enrichment (6-mer frequency, TF over GST control) with SPIB; 1.33 fold enrichment (6-mer frequency, TF over GST control) with ELK3.

On to TAATTC, for which the binding signal with FLI1 was 1.5 fold enrichment (6-mer frequency, TF over GST control); with ELK1, 1.36 fold enrichment (6-mer frequency, TF over GST control); with GABPA it was 1.48 fold enrichment (6-mer frequency, TF over GST control); in the test with ERG, 1.48 fold enrichment (6-mer frequency, TF over GST control); with ELF1, 1.48 fold enrichment (6-mer frequency, TF over GST control); with EHF it was 1.37 fold enrichment (6-mer frequency, TF over GST control). Moreover, the binding signal was 1.33 fold enrichment (6-mer frequency, TF over GST control) with SPI1; 1.51 fold enrichment (6-mer frequency, TF over GST control) in the test with SPIB; 1.58 fold enrichment (6-mer frequency, TF over GST control) in the test with ELK3.

Take AGCTTC: the binding signal with FLI1 was 1.64 fold enrichment (6-mer frequency, TF over GST control); with ELK1 it was 1.86 fold enrichment (6-mer frequency, TF over GST control); with GABPA, 1.71 fold enrichment (6-mer frequency, TF over GST control); in the test with ERG it was 1.83 fold enrichment (6-mer frequency, TF over GST control); with ELF1, 1.66 fold enrichment (6-mer frequency, TF over GST control); with EHF, 1.83 fold enrichment (6-mer frequency, TF over GST control). Besides, the binding signal with SPI1 is 1.74 fold enrichment (6-mer frequency, TF over GST control); with SPIB, 1.78 fold enrichment (6-mer frequency, TF over GST control); in the test with ELK3, 2.06 fold enrichment (6-mer frequency, TF over GST control).

On to AACTCA, for which the binding signal is 1.35 fold enrichment (6-mer frequency, TF over GST control) with FLI1; 1.27 fold enrichment (6-mer frequency, TF over GST control) with ELK1; 1.25 fold enrichment (6-mer frequency, TF over GST control) with GABPA; 1.12 fold enrichment (6-mer frequency, TF over GST control) with ERG; 1.23 fold enrichment (6-mer frequency, TF over GST control) with ELF1; 1.18 fold enrichment (6-mer frequency, TF over GST control) with EHF. For the same sequence, the binding signal in the test with SPI1 is 1.25 fold enrichment (6-mer frequency, TF over GST control); in the test with SPIB it was 1.23 fold enrichment (6-mer frequency, TF over GST control); with ELK3, 1.36 fold enrichment (6-mer frequency, TF over GST control).

Regarding TCCTTC, the binding signal with FLI1 was 2.2 fold enrichment (6-mer frequency, TF over GST control); with ELK1 it was 2 fold enrichment (6-mer frequency, TF over GST control); in the test with GABPA, 2.01 fold enrichment (6-mer frequency, TF over GST control); with ERG, 2.44 fold enrichment (6-mer frequency, TF over GST control); with ELF1 it was 2.05 fold enrichment (6-mer frequency, TF over GST control); in the test with EHF, 2 fold enrichment (6-mer frequency, TF over GST control). The binding signal with SPI1 was 2.15 fold enrichment (6-mer frequency, TF over GST control); with SPIB, 2.16 fold enrichment (6-mer frequency, TF over GST control); with ELK3, 2.3 fold enrichment (6-mer frequency, TF over GST control).
